Assay results: PubChem BioAssay
Unmarked numbers belong to inactive results. How the calls were made is not given here.

biological target: Pantothenate synthetase (Mycobacterium tuberculosis (strain ATCC 25618 / H37Rv)) (UniProt P9WIL5); assay: Coupled enzyme confirmation of inhibitors against recombinant Mtb PanC (AID 375); conditions: coupled enzyme assay; at 10 µM, hits give high values;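 further: 0% = full reaction with vehicle and 100% = no enzyme background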
Sequence (P9WIL5 whole entry, looked up): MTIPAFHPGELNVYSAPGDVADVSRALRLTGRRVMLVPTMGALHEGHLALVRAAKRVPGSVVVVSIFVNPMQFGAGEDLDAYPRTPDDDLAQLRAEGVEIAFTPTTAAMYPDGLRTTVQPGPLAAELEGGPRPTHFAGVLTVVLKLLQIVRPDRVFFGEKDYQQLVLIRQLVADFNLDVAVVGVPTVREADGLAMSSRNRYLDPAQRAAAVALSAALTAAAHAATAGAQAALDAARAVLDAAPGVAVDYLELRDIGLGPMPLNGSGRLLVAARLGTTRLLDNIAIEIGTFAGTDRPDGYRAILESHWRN

| Compound | inhibition [%] |
| --- | --- |
| O=C(c1ccco1)N1CCN(CC(=O)N(C2CCCCC2)C2CCS(=O)(=O)C2)CC1 (stereo not given) | 2 |
| CCOC(=O)c1oc2ccccc2c1CSc1nnnn1-c1ccc(C)cc1 | 1 |
| COc1ccccc1NC(=O)C1=C(C)Nc2nc(CCCO)nn2C1c1cccnc1 (stereo not given) | 1 |
| O=C(CSc1ncnc2ccccc12)NCCCO | 0 |
| CC(C)COc1nc2ccccc2nc1C(C#N)C(=O)NC1CCCCC1 (stereo not given) | 0 |
| CC(=O)Nc1ccc(S(=O)(=O)NCC2CCC(C(=O)NCCCN3CCCC3=O)CC2)cc1 (stereo not given) | 0 |
| O=C(c1cccn2c(=O)c3cc(Cl)ccc3nc12)N1CCOCC1 | 3 |
| CSc1nsc(SCC(=O)N2CCc3ccccc32)n1 | 8 |
| N#CC1=C(N)SC(N)=C(C#N)C1c1ccc(C(F)(F)F)cc1 | 0 |
| CCOc1ccc(OCCCCN(C)C)cc1 | 2 |
| CCOc1ccc(N(CC(=O)Nc2ccc(C)c(C)c2)S(=O)(=O)c2c(C)noc2C)cc1 | 0 |
| CC1(C)CC(=O)C(C=NCC2CCNCC2)=C(O)C1 | 2 |
| CCOc1ccc(NC(=O)COC(=O)Cn2cnnn2)cc1OCC | 0 |
| COc1ccc(Cl)cc1NC(=O)CSc1nncn1-c1cccnc1 | 9 |
| Cc1ccc(SC(C)c2nc(-c3ccccc3)no2)cc1 (stereo not given) | 0 |
| c1cncc(-c2nnc(-c3ccco3)o2)c1 | 4 |
| Cc1cc(C(=O)NCCN2CCN(c3cccc(Cl)c3)CC2)n(-c2ccccc2)n1 | 0 |
| COc1ccc2cc(CN(Cc3ccco3)C(c3nnnn3C3CCCCC3)C(C)C)c(=O)[nH]c2c1 (stereo not given) | 5 |
| O=C(CN1CCN(C(=O)c2ccccc2)CC1)Nc1ncc(Br)cc1Br | 0 |
| Cc1cccc(C)c1-n1nnnc1SCSc1nnnn1-c1c(C)cccc1C | 1 |

| Compound | inhibition [%] |
| --- | --- |
| O=C1NC(c2cccnc2)C(C(=O)c2cccs2)C(O)(C(F)(F)F)N1 (stereo not given) | 6 |
| CCCn1c(=NC(C)=O)c(C#N)cc2c(=O)n3cccc(C)c3nc21 | 0 |
| C/C(N)=C(/C#N)C(=O)COC(=O)c1cc(C)n(-c2ccc(F)cc2)c1C | 2 |
| CCOC(=O)N1CCN(C(=O)CN(c2ccc(C)cc2)S(=O)(=O)c2c(C)noc2C)CC1 | 0 |
| CCCCc1nc2ccccc2n2cc3c(=O)n(C)c(=O)n(C)c3c12 | 0 |
| CC1CCCCC1NC(=O)CCCc1nc2ccccc2c(=O)[nH]1 (stereo not given) | 0 |
| Cc1ccccc1-c1nc(CS(=O)(=O)CC(=O)N(C)C2CCCCC2)c(C)o1 | 0 |
| Cc1ccc2cc(C(c3nnnn3CC3CCCO3)N3CCc4ccccc4C3)c(=O)[nH]c2c1 (stereo not given) | 0 |
| C=CCOc1nc2c(c(=O)n(C)c(=O)n2C)n1C | 0 |
| CCOc1ccc(CN2C(=O)c3ccccc3C2C(=O)NCc2cccnc2)cc1 (stereo not given) | 0 |
| CCOC(=O)c1sc(NS(=O)(=O)c2ccc(NC(C)=O)cc2)nc1C | 0 |
| Cc1ccccc1NC(=O)CN1CCC(NC(=O)Nc2ccccc2)CC1 | 4 |
| Cc1ncc(CO)c2c1OC(C)(C)OC2 | 0 |
| COc1ccc(S(=O)(=O)Cc2ccc(C(=O)N3CCN(c4ccccc4)CC3)o2)cc1 | 0 |
| Cc1ccc(CSc2nc3c(c(=O)[nH]2)CCC3)cc1 | 1 |
| C=Cn1nc(C)c2ccccc2c1=O | 0 |
| CCC(=O)N1CCNC(=O)C1CC(=O)Nc1ccc(C)c(Cl)c1 (stereo not given) | 0 |
| Cc1cc(S(=O)(=O)NC2CCCCC2)ccc1OCC(=O)NCc1ccccn1 | 0 |
| Cc1ccc(-c2ccc(/C=N/n3cnnc3)o2)cc1Cl | 11 |
| COc1ccc(OC)c(Nc2cc(-c3ccccc3)nc(N)n2)c1 | 1 |
